Laboratory results published in PMC5540273 (PLoS ONE, 2017).
Where “and” joins values, the source holds several entries; their conditions need not be identical. Identical values can stand only once. Like-named read-outs stand apart in the source and are kept apart here.

Experiments:
Details in all cases: concentration: 1 μM, replicates: in singlicate, n = 1
p38-beta = system: T1, p38-beta
T1 construct: gene MAPK11

p38-delta = system: p38-delta
p38-gamma = system: T2, p38-gamma
T2 construct: gene MAPK12
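Further: KINOMEscan kinase panel screen.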

SMILES	%Inh (p38-beta) [%]	%Inh (p38-delta) [%]	%Inh (p38-gamma) [%]	%Inh (p38-beta; 1 µM)	%Inh (p38-delta; 1 µM)	%Inh (p38-gamma; 1 µM)
Clc1cc(Nc2ncnc3cc[nH]c23)ccc1OCc1ccccn1	26	37	22			
O=c1cc(N2CCOCC2)nc2n(Cc3cccc(Cl)c3)ccn12 [GSK2296823]	0	38	56			
Nc1nc(-c2ccc3c(N)n[nH]c3c2)cc(N2CCCCC2)n1 [GSK2228768]	0	19	0			
COc1ccc(NC(=O)Nc2ccc(C)c(-c3ccc(C(=O)Nc4ccncc4)cc3)c2)cc1 [GSK1398475]	0	37	0			
O=C(Nc1ccccc1F)NC1CCN(c2ccnc(Nc3ccc(F)cc3)n2)C1 (stereo not drawn) [GSK1379722]	0	38	0			
Cc1ccc(C)c(NC(=O)NCCNc2ccnc(Nc3ccc(F)cc3)n2)c1 [GSK1379878]	0	45	0			
CS(=O)(=O)CCNCc1nc(-c2ccc3ncnc(Nc4ccc(OCc5cccc(F)c5)c(Cl)c4)c3c2)cs1.Cl [GW583340]	0	47	0			
O=C(CCO)NCCn1ccc2ncnc(Nc3ccc(Oc4cccc(C(F)(F)F)c4)c(Cl)c3)c21	0	10	5			
Cn1cc(-c2ccc3c(c2)CCN3C(=O)Cc2cccc(C(F)(F)F)c2)c2c(N)ncnc21 [GSK2606414]	0	20	2			
Cl.Cl.c1ccc(-c2cc3ccncc3cc2OC2CCNCC2)cc1 [GSK1122999]	0	44	40			
CS(=O)(=O)CCNCc1ccc(-c2ccc3ncnc(Nc4ccc(OCc5ccccc5)c(Cl)c4)c3c2)o1.Cl [GW574783]	0	21	0			
Cn1ccc2ncnc(Nc3ccc(Oc4cccc(Cl)c4)c(Cl)c3)c21	22	40	8			
Nc1nccc2scc(-c3ccc4c(c3)CCN4C(=O)Cc3cc(F)ccc3F)c12 [GSK2587663]	0	39	0			
CCCc1ccc(S(=O)(=O)NC2CCN(c3ccnc(Nc4ccc(OC)cc4)n3)C2)cc1 (stereo not drawn) [GSK1379737]	0	26	31			
OCCOCCn1ccc2ncnc(Nc3ccc(Oc4cccc(Cl)c4)c(Cl)c3)c21	0	0	0			
CSc1nn2c(=O)cc(N3CCOCC3)nc2n1Cc1cccc(Cl)c1Cl [GSK2347225]	0	59	16			
CCn1c(-c2ccncc2)nc2cnccc21 [SB-735216]	11	4	20			
Fc1cccc(COc2ccc(Nc3ncnc4cc[nH]c34)cc2Cl)c1	13	28	20			
COc1ccc(-c2nc3n(c2-c2ccncc2)CCC3)cc1 [SKF-104493]				33% and 40%	5% and 43%	21% and 8%
Clc1cccc(-c2nc(Nc3ccncc3)c3ccccc3n2)c1 [GW873004]	0	17	0			

SMILES	%Inh (p38-beta) [%]	%Inh (p38-delta) [%]	%Inh (p38-gamma) [%]	%Inh (p38-beta; 1 µM)	%Inh (p38-delta; 1 µM)	%Inh (p38-gamma; 1 µM)
Cc1ccc(O)cc1Nc1cc(C(F)(F)F)nc2ccc(-c3ccncc3)cc12 [GW630823]	0	7	31			
COc1ccc(Nc2nccc(N3CCC(NC(=O)c4cccc(NC(C)=O)c4)C3)n2)cc1 (stereo not drawn) [GSK1379732]	0	22	7			
O=C(Nc1ccccc1)Nc1ccc(Oc2ccc3nccn3n2)cc1	0	2	30			
Nc1nc(-c2ccc3c(N)n[nH]c3c2)cc(N2CCC[C@@H](C(=O)Nc3ccccc3)C2)n1.O=C(O)C(F)(F)F.O=C(O)C(F)(F)F [GSK2288359]	0	18	27			
CCC(CC)(CC)n1cnc2c(N)ncnc21 [SKF-97620]	8	0	1			
Fc1cccc(COc2ccc(Nc3ncnc4sc(-c5ccc[nH]5)cc34)cc2Cl)c1 [GW707818]	4	46	7			
FC(F)(F)c1ccc(-c2nn3ncccc3c2-c2ccnc(Nc3cccc(C(F)(F)F)c3)n2)cc1 [GW828205]	0	3	41			
COC(=O)c1cccc(NC(=O)NCCNc2ccnc(Nc3ccc(F)cc3)n2)c1 [GSK1379883]	0	40	0			
Cl.Fc1ccccc1COc1ccc(Nc2ncnc3ccc(-c4nnc(C(F)(F)F)o4)cc23)cc1Cl [GW424170]	0	29	17			
Cl.c1ccc(Cn2ncc3cc(Nc4ncnc5ccccc45)ccc32)cc1 [GW273749]	0	39	0			
COC(=O)c1c(-c2ccccc2)c2cc(Cl)ccc2c(=O)n1Cc1ccc(S(C)(=O)=O)cc1	0	21	23			
CCc1nc(-c2cccc(N(C)S(=O)(=O)c3ccccc3)c2)c(-c2ccnc(Nc3ccc(N4CCN(C(C)=O)CC4)nc3)n2)s1 [GSK1645895]	0	7	0			
Oc1ccc2ncnc(Nc3ccc(OCc4ccccc4)cc3)c2c1 [GI262866]	0	36	0			
Nc1n[nH]c2nnc(-c3ccccc3)cc12 [SB-517389]	0	39	0			
Cc1cccc(-c2nc(Nc3ccc4[nH]nnc4c3)c3ccccc3n2)n1 [GW867587]	0	0	0			
Nc1nc(-c2ccccn2)c(-c2ccnc3ccccc23)s1 [GW548057]	0	29	0			
NC(=O)c1sc(-n2cnc3ccccc32)cc1OCc1ccccc1F [GSK1024306]	1	0	0			
Clc1ccc(-c2cc(-c3c[nH]nc3-c3ccccn3)ccn2)cc1 [GW681251]	0	25	0			
Fc1cccc(COc2ccc(Nc3ncnc4nn5ccccc5c34)cc2Cl)c1 [GW689066]	0	25	0			
CN1c2ccc(-c3ccc(C(=O)NCCO)cc3)cc2-c2[nH]ncc2S1(=O)=O	4	9	10			

SMILES	%Inh (p38-beta) [%]	%Inh (p38-delta) [%]	%Inh (p38-gamma) [%]	%Inh (p38-beta; 1 µM)	%Inh (p38-delta; 1 µM)	%Inh (p38-gamma; 1 µM)
CC(C)(C)c1ccc(-n2cnc3c(N)ncnc32)cc1 [SKF-97263]	0	11	32			
Cl.Cn1ccc(-c2cccc(Nc3ccnc4cc(-c5nccs5)ccc34)c2)n1 [GW525701]	0	23	14			
Cc1ccc(NC(=O)c2cccc(C#N)c2)cc1-c1ccc(C(=O)Nc2ccncc2)cc1 [GSK1398463]	9	48	26			
Fc1ccc(Nc2nccc(-c3c(-c4ccc(Cl)cc4)nn4ncccc34)n2)cc1F [GW829058]	19	4	37			
Cc1cc(N2CCC(NS(=O)(=O)c3ccc(F)cc3)CC2)nc(Nc2cccc(C#N)c2)n1.O=C(O)C(F)(F)F [GSK1653537]	0	8	0			
COc1ccc(-c2oc3ncnc(N)c3c2-c2ccc(OC)cc2)cc1 [SB-589132]	0	42	8			
O=C(c1ccc(-c2cc(-c3c[nH]nc3-c3ccccn3)ccn2)cc1)N1CCCC1 [GW792479]	20	0	66			
COc1cc2c(Nc3cccc(NC(=O)c4ccccc4)c3)ncnc2cc1OCCCN1CCOCC1 [GSK223810]	89	0	6			
Fc1ccc(-c2ncn(CCCNCc3ccccc3)c2-c2ccncc2)cc1	4	1	24			
COc1ccc(NC(=O)c2ccc(-c3cc(-c4nnc(C)o4)ccc3C)cc2)cc1 [GW595885]	33	17	0			
O=C(Nc1n[nH]c2nc(-c3ccco3)c(Br)cc12)c1ccc(CN2CCCC2)cc1.O=C(O)[C@H](O)[C@@H](O)C(=O)O [SB-742352]	0	0	10			
COc1ccc(Nc2nccc(N3CCC(NC(=O)Nc4ccc5c(c4)OCO5)C3)n2)cc1 (stereo not drawn) [GSK1379745]	0	14	3			
Cl.O=S(=O)(c1cccc(F)c1)c1ccc(Nc2ncnc3cc(Br)sc23)cc1Cl [GSK306886]	0	26	8			
CNc1nccc(-c2c(-c3ccc(F)cc3)ncn2C2CCN(C)CC2)n1 [SB-222903]	13	9	0			
CC(=O)Nc1n[nH]c2ncc(-c3ccccc3)cc12 [SB-548492]	11	3	20			
N#Cc1ccc(Oc2ccc(Nc3ncnc4cc[nH]c34)cc2Cl)cc1	14	3	10			
CNc1nccc(-c2c(-c3ccc(F)cc3)ncn2CCCN2CCOCC2)n1 [SB-222516]	15	0	4			
CC(C)(C)OC(=O)NC1CCCN(c2cc(-c3ccc4c(N)n[nH]c4c3)nc(N)n2)C1 (stereo not drawn) [GSK2286096]	0	47	0			
C[C@@H]1CCN(C(=O)CO)C[C@@H]1N(C)c1ncnc2[nH]ccc12	5	13	1			
C[C@H]1CC[C@@H](C(=O)Nc2ccccc2)CN1c1cc(-c2ccc3c(N)n[nH]c3c2)nc(N)n1 [GSK2283293]	0	0	51			
